Results on 40 compounds are retold here after PubChem BioAssay (NCATS).

SMILES strings stand for the structures. Values without a mark were called inactive. Rule as the data show it: active = potency below about 10 µM; inactive = the rest.
Potency is read from the fitted curve at half-maximal effect.

Chain of Lysosomal acid glucosylceramidase (Homo sapiens) (P04062 whole entry, looked up): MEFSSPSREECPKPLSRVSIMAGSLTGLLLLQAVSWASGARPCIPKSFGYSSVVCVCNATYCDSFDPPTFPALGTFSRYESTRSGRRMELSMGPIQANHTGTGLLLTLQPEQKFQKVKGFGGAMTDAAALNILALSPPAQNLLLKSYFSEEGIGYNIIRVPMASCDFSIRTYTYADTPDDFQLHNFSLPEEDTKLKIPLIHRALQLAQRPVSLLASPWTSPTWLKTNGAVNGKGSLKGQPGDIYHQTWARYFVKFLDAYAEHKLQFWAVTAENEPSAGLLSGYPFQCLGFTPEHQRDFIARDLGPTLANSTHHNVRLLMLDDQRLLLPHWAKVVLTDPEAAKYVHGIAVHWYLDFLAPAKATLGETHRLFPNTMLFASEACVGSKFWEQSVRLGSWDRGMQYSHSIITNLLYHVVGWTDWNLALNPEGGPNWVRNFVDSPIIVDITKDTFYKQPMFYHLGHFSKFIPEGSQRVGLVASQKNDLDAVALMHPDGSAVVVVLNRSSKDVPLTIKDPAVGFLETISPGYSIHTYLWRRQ

The target in this experiment is Lysosomal acid glucosylceramidase (Homo sapiens) (UniProt P04062). In words: Glucocerebrosidase-p2 (AID 348). The settings on record: purified GBA, blue fluorogenic substrate, 40 min. From the text:
Beta-glucocerebrosidase catalyzes the hydrolysis of beta-glucocerebroside to glucose and ceramide. The inherited deficiency of beta-glucocerebrosidase results in Gaucher disease, which is characterized by a wide variety of symptoms including hepatosplenomegaly, anemia, thrombocytopenia, bony lesions and bone marrow infiltration with characteristic storage cells, known as Gaucher cells. There are also forms of the disorder affecting the central nervous system. Patients with the same genotypes can manifest with diverse clinical presentations and it is believed that improper folding and trafficking of beta-glucocerbrosidase may contribute to the phenotypes observed.
Low molecular weight molecules, acting as chaperones, may potentially restore trafficking of misfolded beta-glucocerebrosidase from the endoplasmic reticulum to the lysosomes, thereby enhancing functional lysosomal beta-glucocerebrosidase activity.
Using normal beta-glucocerebrosidase, an assay was developed to screen for small molecule inhibitors that could potentially act as molecular chaperones on the mutant forms [developed with NIH investigator Dr. Ellen Sidransky#s laboratory]. Two pro-fluorescent substrates were chosen for two screens against a small molecule library. One beta-glucocerebrosidase assay used Resorufin beta-D-Glucopyranoside (Marker Gene Technology Inc.), generating a red fluorescent product. The second assay used […] fluorescent product. The Km for the Resorufin beta-D-Glucopyranoside and Fluorescein di-beta-D-Glucopyranoside were determined to be 71.2 uM and 855 uM, respectively. The IC50 values of Conduritol B Epoxide, a known glucocerebrosidase inhibitor, were determined to be 87.5 uM and 117 uM, respectively. The use of two difference pro-fluorescent substrates in the screens helped to eliminate false positives. All compounds were screened in a titration series resulting in AC50s (e.g., IC50s or EC50s). Data normalization and AC50 calculations were accomplished using GeneData software.
NCGC Assay Protocol Summary
Both enzyme and substrate were diluted in buffer composed of 50mM citric acid/KH2PO4, 10mM sodium taurocholate and 0.01% tween-20 at pH 5.9. The final concentration of the enzyme was 0.2 nM in both assays. The compound library was titrated in 7 to 15 concentrations for the primary screens with a final concentration ranging from 0.6 nM to 50 uM. This particular assay protocol is for the "blue" substrate, and it was performed in 1536-well plate format as follows:
Blue fluorescence substrate assay:
1 uL substrate (final concentration of 80 uM)
Incubate at room temperature (RT) for 40 minutes
3 uL stop solution (1 M NaOH and 1 M glycine in water)
Read the plate in Viewlux plate reader (Ex=365(10) and Em=440(10)).
`C[C@@H]1c2ccccc2Cn2cc3c(c21)C(=O)c1cccc(OP(=O)(O)OCc2ccccc2)c1C3=O`: the Potency was > 11.4 µM. Next, `CC[C@@H](c1ccc2cc(O)ccc2c1)C(C)(C)C(=O)O`: > 11.4 µM. With `CC(C)[C@@H]1O[C@H](/C=C\c2ccccc2)OCC1(C)C` the figure was > 11.4 µM; with `CC(=O)C=NCC(=O)O`, > 11.4 µM; with `NCCOC[C@H](N)C(=O)O`, > 11.4 µM.

As for `N#CCCn1c(=O)c(-c2ccccc2)nc2cnc(Oc3cccc(Cl)c3)nc21`, the Potency was > 11.4 µM. With `CN(Cc1cccc2ccccc12)Cc1cccc2ccccc12` the figure was > 11.4 µM. For `Cc1cc2sc(C)[n+](CCCOS(=O)(=O)O)c2cc1C`, the Potency was > 11.4 µM.

Take `ClC(=Nc1cccc2ccccc12)N(c1ccccc1)c1ccccc1`: the Potency was > 11.4 µM.

With `N#CC(CC(=O)O)=C(c1ccccc1)c1ccccc1`, the Potency was > 11.4 µM.

For `Oc1ccc2ccccc2c1Cc1c(O)ccc2ccccc12`, the Potency is > 11.4 µM. Turning to `N#C/C(=C\Nc1ccccn1)C(=O)C1CC1`, the Potency was > 11.4 µM. With `O=C(O)c1nc2nc(Cl)c(Cl)nc2[nH]1` the figure was > 11.4 µM; with `NC(=O)[C@@H]1CCCNC1`, > 11.4 µM. Next, `O=C1C[C@H]2C(=O)[C@@H]1[C@@H](C(=O)O)[C@H]2C(=O)O`: > 11.4 µM; `O=C(O)[C@@H]1CCCN1Cc1cc2ccccc2c2ccccc12`: > 11.4 µM. With `Clc1ccc2c(N3CCC(CCC4CCN(c5ncnc6cc(Cl)ccc56)CC4)CC3)ncnc2c1` the figure was > 11.4 µM. On to `CC(=O)CC(=O)Nc1ccc2ccccc2c1`, for which the Potency is > 11.4 µM. With `O=C(O)CCSc1ncnc2nc[nH]c12`, the Potency was > 11.4 µM. With `O=[N+]([O-])c1ccc(NN=C2c3ccccc3Cc3ccccc32)c([N+](=O)[O-])c1` the figure was > 11.4 µM. Consider `C[C@H](CN(C)C)C(=O)c1ccccc1C(=O)O`, for which the Potency is > 11.4 µM. On to `CCOc1ccc(N=NS(=O)(=O)O)cc1`, for which the Potency was > 11.4 µM. Consider `O=C(O)c1cscc1Cc1cccs1`, for which the Potency is > 11.4 µM. Next, `COc1nc(N)nc2c1ncn2[C@@H]1C[C@H](O)[C@@H](CO)O1`: > 11.4 µM; `CC(C)(CCc1nc2ccccc2[nH]1)C(=O)O`: > 11.4 µM; `O=C1C=C(Nc2nc(C(=O)O)cc(=O)[nH]2)c2ccccc2C1=O`: > 11.4 µM. With `O=[N+]([O-])c1ccc2c(N=Nc3ccc4ccccc4c3O)c(O)cc(S(=O)(=O)O)c2c1` the figure was > 11.4 µM; with `Nc1ccc(C(=O)C[C@H](N)C(=O)O)cc1O`, > 11.4 µM. With `CC(=O)Nc1c(C)cc(OCC(=O)O)cc1C` the figure was > 11.4 µM; with `O=C(O)c1cc(-c2ccc(-c3ccccc3)cc2)nc2cc3ccccc3cc12`, > 11.4 µM. For the compound `CN(C)[C@H]1C(=O)C(C(=O)NCN2CCCC2)=C(O)[C@]2(O)C(=O)C3=C(O)c4c(O)cccc4[C@](C)(O)[C@H]3C[C@H]12`, the Potency was > 11.4 µM.

Consider `O=C1CC[C@H](NC(=O)c2ccccc2)C(=O)N1`, for which the Potency is > 11.4 µM. With `NS(=O)(=O)c1ccc(N=Nc2nc3[nH]cnc(=S)c3[nH]2)cc1` the figure was > 11.4 µM; with `Cc1nc2sc3c(c2c(=O)[nH]1)CCCC3`, > 11.4 µM. As for `CCC(=O)OCN1C(=O)C=CC1=O`, the Potency was > 11.4 µM.

On to `CCC(=O)[C@@H](c1ccccc1)c1ccccn1`, for which the Potency was > 11.4 µM. With `CC[C@@H](Nc1ncnc2nc[nH]c12)C(=O)O` the figure was > 11.4 µM. Next, `O=C(O)C[C@@H](C(=O)O)c1ccccc1[N+](=O)[O-]`: > 11.4 µM; `O=C(O)c1ccccc1/C=N\N=C1c2ccccc2-c2ccccc21`: > 11.4 µM; `O=C(O)CSC1=NCCN1`: > 11.4 µM.
